Bioassay records as filed in PubChem BioAssay.
TRAIL sens C8: viability loss with TRAIL in NB7+C8 cells, primary screen, TRAIL sensitizer project, cell-based, ATPlite luminescence; inhibition (viability loss, TRAIL sensitization), % at 10 µM; 360,000 tested, 1% active; AID 624354, 2012;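 active = compounds causing at least 50% loss of cell viability in the single-dose screen, relative to plate controls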
SENP8 block-1: SENP8 protease inhibitors, primary screen, biochemical, luminescence. 330,000 tested, 1.2% active. purified SENP8, Z-RLRGG-aminoluciferin cleavage. inhibition, % at 10 µM. Sentrin-specific protease 8 (Homo sapiens), Q96LD8. AID 2540, 2010; in the data active = inhibition above about 50%
SENP7 block: SENP7 protease inhibitors, primary screen, biochemical, luminescence, uHTS. Sentrin-specific protease 7 (Homo sapiens), Q9BQF6. recombinant SENP7, Z-RLRGG-aminoluciferin luminescence, 40 min. inhibition, % at 5 µM. 330,000 tested, 1.5% active;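 active = inhibition above about 50% at the single test dose, limit read from the data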
SENP6 inh: SENP6 protease inhibitors, primary screen, biochemical, luminescence, uHTS; Sentrin-specific protease 6 (Homo sapiens), Q9GZR1; Recombinant SENP6 catalytic domain, aminoluciferin luminescence; inhibition, % at 10 µM; 330,000 tested, 1.8% active; AID 2599, 2010;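 active = inhibition above about 50% at the single tested dose, limit read from the data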
Target sequence (Q9GZR1 628-1112 limits assumed): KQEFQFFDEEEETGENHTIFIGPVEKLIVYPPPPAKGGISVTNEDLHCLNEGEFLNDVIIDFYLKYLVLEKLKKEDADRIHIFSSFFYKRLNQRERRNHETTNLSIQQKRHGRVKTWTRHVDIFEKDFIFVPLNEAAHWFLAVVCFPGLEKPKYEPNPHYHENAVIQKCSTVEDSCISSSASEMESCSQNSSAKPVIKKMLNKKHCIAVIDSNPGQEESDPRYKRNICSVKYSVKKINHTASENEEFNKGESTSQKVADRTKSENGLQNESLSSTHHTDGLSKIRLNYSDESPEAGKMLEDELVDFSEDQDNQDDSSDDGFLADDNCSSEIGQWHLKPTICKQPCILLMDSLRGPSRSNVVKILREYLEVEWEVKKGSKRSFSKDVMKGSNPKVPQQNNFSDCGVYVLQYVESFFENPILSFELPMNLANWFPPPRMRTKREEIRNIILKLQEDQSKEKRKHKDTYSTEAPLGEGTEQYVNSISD
SENP8 block-2: human SENP8 protease inhibitors, primary screen, biochemical, fluorescence, Nedd8 protein substrate, uHTS; AID 602440, 2012; 360,000 tested, 0.64% active; recombinant SENP8; inhibition, % at 20 µM; in the data active = inhibition mostly above about 40%, no sharp cut-off; inactive = mostly below about 27%
PPC-1+TRAIL kill: compounds killing PPC-1 cancer cells with TRAIL present, primary screen, TRAIL potentiator project, ATPLite luminescence, uHTS. PPC-1 cells + TRAIL, ATPLite viability luminescence. cell killing (% activity), % at 4 µM or 5 µM. 220,000 tested, 0.41% active;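 active = cell killing above 50% in the first pass at 4 µM, then a duplicate retest at 5 µM averaging 50% or more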
A number is an active result; 0 = inactive; - = not tested or not shown. This is a sample that favours compounds with a hit; in the whole collection about 3% have one here.

SMILES	TRAIL sens C8	SENP8 block-1	SENP7 block	SENP6 inh	SENP8 block-2	PPC-1+TRAIL kill
Cc1ccc(NC2=C/C(=N/S(=O)(=O)c3cccs3)c3ccccc3C2=O)cc1C	0	-	-	-	61	0
COc1ccc(-c2cnnc(N/N=C/c3ccc(O)c(OC)c3)n2)cc1	59	0	0	0	0	0
CN(Cc1ccccc1F)c1cc2c(c3c1ccn3C)C1CCC2C1 (configuration not stated)	0	-	-	-	0	-
CC1=NN(c2nc(-c3ccc(C)cc3)cs2)C(=O)C1N=Nc1cccc(O)c1 (configuration not stated)	0	0	0	0	36	0
COc1ccc(/C(C)=N/NC(=O)C(NC(=O)c2ccccc2)c2n[nH]c(=O)c3ccccc23)c(OC)c1 (configuration not stated)	0	0	0	0	0	0
O=C(NCc1ccc(Cl)c(Cl)c1)c1cc(C2CCCCN2C(=O)OCCF)on1 (configuration not stated)	0	-	-	-	0	-
CCOC(=O)c1ccc(N2C(=O)C3C(/C=C/c4ccccc4)OC4(C(=O)c5ccccc5C4=O)C3C2=O)cc1 (configuration not stated)	0	0	0	0	0	55
CC(C)(C)c1ccc(C(=O)Nc2nnc(SCC(=O)NCC3CCCO3)s2)cc1 (configuration not stated)	93.7	0	0	0	0	-
COc1cc(C2Nc3ccccc3C(=O)N2c2ccccc2OC)ccc1O (configuration not stated)	0	0	0	0	0	0
CCCc1ccc(-c2cc(NC(=O)CSc3nnc(N)s3)n(-c3ccccc3)n2)cc1	63	0	0	0	0	0
CC(C)Cc1nnc(NC(=O)C2CCCN(C(=O)c3ccc(Cl)cc3)C2)s1 (configuration not stated)	0	-	-	-	0	-
CCOc1cc(CNc2ccc(O)cc2)cc(Br)c1OCc1ccccc1F	0	0	0	0	40.7	0
O=C1/C(=C\c2ccccc2)CCc2c1[nH]c1ccccc21	0	0	0	0	0	0
CCN(CC)c1ccc2nc3ccc(N)cc3[n+](-c3ccccc3)c2c1	0	0	0	0	39	-
COc1ccc(Nc2nc(-c3ccccc3)nc3ccccc23)cc1S(=O)(=O)N1CCOCC1	48	0	0	0	0	0
O=C(Nc1ccccc1)c1nc[nH]c1C(=O)Nc1ccccc1F	50.4	-	-	-	0	-
Cc1nnc(SCC(=O)Nc2ccc(-c3nc4ccccc4s3)cc2)s1	67	-	-	-	0	0
Nc1ccc2nc(-c3cccc(-c4nc5ccc(N)cc5[nH]4)c3)[nH]c2c1	0	0	0	0	0	-
Cc1cc(-n2c(C)cc(C(=O)COc3ccccc3[N+](=O)[O-])c2C)no1	0	0	0	0	0	0
Nc1ccccc1C=C1Cc2ccccc2C1=O	48	-	-	-	0	-
O=C(O)c1ccc(N/N=C/c2cc3ccccc3nc2Cl)cc1	0	0	0	0	0	0
CC1(C)CC(=O)C=C(c2ccccc2-c2ccc3cc[nH]c3c2)C1=O	0	-	-	-	0	-
CC(=O)c1ccc(N2CCN(c3ccc4cc(S(=O)(=O)N5CCC(C)CC5)ccc4n3)CC2)cc1	60.1	0	0	0	0	-
COc1ccccc1NC(=O)C1=C(C)NC(SCC(=O)Nc2ccc(C(=O)O)cc2)=C(C#N)C1c1cccs1 (configuration not stated)	0	0	0	0	0	0
CCOC(=O)Cc1csc(NC(=O)/C=C/c2ccc(Cl)cc2)n1	55	0	0	0	0	0
SMILES	TRAIL sens C8	SENP8 block-1	SENP7 block	SENP6 inh	SENP8 block-2	PPC-1+TRAIL kill
Cc1cc2nc(-c3cccnc3SCC(=O)NC3CC3)[nH]c2cc1C	-	81	90	88	-	0
CC(C)(C)OC(=O)CN1C(=O)S/C(=C\c2ccc(-c3cccc(C(=O)O)c3)o2)C1=O	-	68.0	0	78.0	-	-
CCCCn1c(N)c(N(CCC(C)C)C(=O)CN2C(=O)C3CCCCC3C2=O)c(=O)[nH]c1=O (configuration not stated)	0	0	0	0	0	-
CCOc1ccc(NC(=O)CN2CCN(CC(=O)Nc3ccc4c(c3)OCCO4)CC2)cc1	0	0	0	0	0	0
O=c1c2c(nc3cc(-c4ccc(Br)cc4)[nH]n13)CCCC2	0	0	0	0	0	-
Clc1ccc(-n2cnc3c(Cl)ncnc32)cc1Cl	73.7	-	-	-	0	-
CCc1noc(C)c1C(=O)Nc1nc2ccc(S(C)(=O)=O)cc2s1	0	0	0	0	0	-
Cc1[nH]n(-c2ccc([N+](=O)[O-])cc2)c(=O)c1C=NCCc1c[nH]c2ccccc12	0	0	0	0	0	0
O=C(NC1=NCCS1)c1cccs1	45	0	0	0	0	0
COc1ccc(N2CCN(C(CNC(=O)C(C)C)c3ccc4c(c3)OCO4)CC2)cc1 (configuration not stated)	0	0	0	0	0	-
Cc1cccc(NC(=S)N/N=C/c2ccc([N+](=O)[O-])s2)c1	48.1	0	0	0	0	0
CS(=O)(=O)c1ncc(Cl)c(C(=O)Nc2ccc(OC(F)F)cc2)n1	72.4	0	0	0	0	-
CNC(C)C#Cc1ccc2oc3cc(C)c(C)cc3c(=O)c2c1 (configuration not stated)	0	69	0	84	0	-
O=C(/C=C/c1ccco1)Oc1cc(Br)cc(/C=N/NC(=O)c2ccccc2O)c1	0	-	-	-	0	52
Cc1nn(C)cc1/C=N/NC(=O)CSc1ccccn1	0	0	0	0	0	0
O=C(CCl)N(c1ccc(Cl)cc1)c1c[nH]c2ccccc12	89	0	0	0	0	0
CC(=O)Nc1sc2c(c1C#N)CCCC2	0	0	0	0	0	0
CC(=O)Nc1ccc(/C=C/c2ccc3cccc([N+](=O)[O-])c3n2)cc1	0	0	0	0	0	0
CCc1ccc2nc(N(CCCN(C)C)C(=O)c3ccc(S(=O)(=O)N4CCCC4)cc3)sc2c1	0	0	0	0	0	-
Cn1cc(CCCC(=O)NCc2ccc(F)cc2)c2ccccc21	0	0	0	0	0	-
CCOc1ccc(CN(C)C(=O)CNC(=O)c2cc(OC)c(OC)c(OC)c2)cc1	0	0	0	0	0	-
CCS(=O)(=O)c1ncc(Cl)c(C(=O)Nc2ccc(S(=O)(=O)N(C)c3ccccc3)cc2)n1	98	0	0	0	0	-
CC1(C)CC(=O)C=C(c2ccc(-c3ccc4[nH]ccc4c3)cc2)C1=O	70	-	-	-	0	-
Cc1cc(C)n2[nH]c(=O)c(N=Nc3cccc(Cl)c3)c2n1	0	0	0	0	48	0
COCCn1c(N)c(C#N)c2nc3ccccc3nc21	0	0	0	0	0	0
COc1ccc(Nc2nc(-c3cccnc3)cs2)c(OC)c1	0	0	0	0	0	-
